The subject of assay [1] is Human papillomavirus type 1a protein E7 (residues 44-93). The experiment in a line: HPV1a E7 fragment binders on microarrays, primary screen, biochemical, small-molecule microarray, residues 44-93, 635 nm fluorescence (AID 1108).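 Note: E7 fragment applied at 1 µg/mL in TBST for 1 h at 4 C; score combines spot fluorescence with its signal to noise ratio.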 As to conditions: small-molecule microarray binding, fluorescence 635 nm; higher = more signal.
Assay [2] in a line: modulators of HCV replicon luciferase signal, primary screen, HCV replication inhibitor project, Huh7 cells, luciferase reporter (AID 1109).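 Note: huh7 hepatoma cells harbouring a luciferase neomycin HCV replicon reporter; luciferase luminescence as measure of HCV replicon replication; test concentration not given here.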 As to conditions: 48 h, higher = more signal.
The target in assay [3] is Left-right determination factor 2 (Homo sapiens) (UniProt O00292). Nature of the assay: LEFTY2 binders on small-molecule microarrays, primary screen, biochemical, small-molecule microarray, 635 nm fluorescence scan (AID 1110). As to conditions: LEFTY2 binding, higher = more signal.
In assay [4] the target is Calmodulin-1 (Homo sapiens) (UniProt P0DP23). Nature of the assay: CALM1 binders on microarrays, EGTA buffer, profiling panel, biochemical, small-molecule microarray, Cy5-labelled CALM1 (AID 1111).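 Note: labelled calmodulin applied in Tris saline Tween buffer holding calcium plus EGTA and DTT.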 As to conditions: Cy5-CALM1 binding fluorescence, higher = more signal.
Assay [5] shares this target. Nature of the assay: calcium-bound CALM1 binders on microarrays, profiling panel, artefact control for SMM control-protein annotation, biochemical, small-molecule microarray, Cy5-labelled CALM1, plus calcium (AID 1112).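 Note: score merges spot fluorescence with signal to noise from triplicate slides.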 As to conditions: Cy5-CALM1 binding fluorescence, higher = more signal.
Assay [6] can be described thus: small-molecule microarray binders of probe aWnt5a, primary screen, biochemical, biotinylated probe, 635/667 nm fluorescence (AID 1113).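 Note: score merges 667 nm fluorescence intensity with signal-to-noise per printed feature.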 As to conditions: higher = more signal.
Assay [7] can be described thus: small-molecule microarray binders of probe aShh, primary screen, biochemical, biotinylated probe, 635/667 nm fluorescence (AID 1114).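 Note: probe is biotin-labelled aShh protein from a stem cell growth factor screen; measures binding of labelled protein to compounds printed on the slide; score merges feature fluorescence at 667 nm with signal-to-noise.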 As to conditions: higher = more signal.
The nature of assay [8]: small-molecule microarray binders of probe aNog, primary screen, biochemical, biotinylated probe, 635/667 nm fluorescence (AID 1115).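 Note: probe is biotinylated aNog protein used at 0.15 µg/mL for 1 h at 4 C; z-score combines 667 nm fluorescence of each spot with its signal to noise.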 As to conditions: higher = more signal.
The target of assay [9] is Torsin-1A-interacting protein 1 (Homo sapiens) (UniProt Q5JTV8). Nature of the assay: LAP1 binders from COS7 cell lysate, primary screen, small-molecule microarray, 635/667 nm fluorescence (AID 1116). As to conditions: COS7-hLAP1 lysate binding, 635 nm fluorescence, higher = more signal.
Assay [10] addresses Alpha-bungarotoxin (Bungarus multicinctus) (UniProt P60615). The experiment in a line: alpha-bungarotoxin binders on microarray, profiling panel, artefact control for SMM control protein annotation, biochemical, small-molecule microarray, Alexa647 label, 635/667 nm fluorescence (AID 1117). As to conditions: alpha-BTX-A647 binding fluorescence, higher = more signal.
In a further assay the target is Albumin (Bos taurus) (UniProt P02769). Nature of the assay: bovine serum albumin binders on microarray, profiling panel, artefact control for SMM control protein annotation, biochemical, small-molecule microarray, Alexa647 label, 635/667 nm fluorescence (AID 1118).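 Note: score merges 667 nm emission intensity and signal-to-noise per printed compound spot.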 As to conditions: BSA-A647 binding, fluorescence 635 nm, higher = more signal.
A short description of assay [11]: small-molecule microarray binders of probe aXIP, primary screen, biochemical, NeuroSMM set, 635/667 nm fluorescence (AID 1119).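 Note: probe is the protein aXip251-270 applied at 1 µg/mL to compound-printed slides; binding of probe to printed compounds measured as 667 nm fluorescence plus signal to noise.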 As to conditions: higher = more signal, called active from +8 up or from −8 down.
The nature of assay [12]: small-molecule binders of probe aNOTCH3, primary screen, biochemical, small-molecule microarray, 635/667 nm fluorescence (AID 1120).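 Note: probe is a biotin-tagged antibody raised against NOTCH3 rather than NOTCH3 protein; score merges spot fluorescence near 667 nm with spot signal to noise.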 As to conditions: higher = more signal.
The nature of assay [13]: small-molecule binders of probe aNOTCH2, primary screen, biochemical, small-molecule microarray, 635/667 nm fluorescence (AID 1121).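 Note: score merges feature fluorescence read at 667 nm with its signal to noise.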 As to conditions: higher = more signal.
Assay [14] has as its target Carbonic anhydrase 2 (Homo sapiens) (UniProt P00918). Nature of the assay: CAII small-molecule binders, profiling panel, biochemical, small-molecule microarray, Alexa647-labelled CAII (AID 1122). As to conditions: CAII-A647 binding fluorescence, higher = more signal.
Assay [15] in a line: COS7 lysate on small-molecule microarray, probe aHis, 635 nm (AID 1123).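 Note: z-score combines 667nm fluorescence intensity with signal-to-noise per printed compound spot.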 As to conditions: COS7 cell lysate, fluorescence, higher = more signal.
A short description of assay [16]: compound binding in COS7 lysate, probe aLAP1, primary screen, cell lysate, small-molecule microarray (AID 1124).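 Note: lysate comes from COS7 cells expressing LAP1 and is applied at 0.3 µg/mL; score merges spot fluorescence near 667 nm with signal-to-noise over triplicate slides.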 As to conditions: probe aLAP1, fluorescence, higher = more signal.
Another assay concerns Sam68 (KHDRBS1). Nature of the assay: Sam68 small-molecule binders, primary screen, biochemical, small-molecule microarray, 635 nm fluorescence (AID 1125).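 Note: score merges 667 nm channel intensity with signal to noise over triplicate slides.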 As to conditions: small-molecule microarray binding, higher = more signal.
Assay [17] concerns Chordin-like protein 2 (CHRDL2). The experiment in a line: CHRDL2 small-molecule binders, primary screen, biochemical, small-molecule microarray, 635 nm fluorescence (AID 1126).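 Note: printed compound slides probed with Chrdl2 protein at 4 µg/mL for 1 h at 4 C; score merges 667 nm emission intensity with signal to noise over three replicate slides.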 As to conditions: small-molecule microarray binding, fluorescence 635 nm; higher = more signal.
In assay [18] the target is Concanavalin-A (Canavalia ensiformis) (UniProt P02866). Nature of the assay: ConA small-molecule binders, primary screen, artefact control for SMM control protein annotation, biochemical, small-molecule microarray, Alexa647 label, 635 nm (AID 1127).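 Note: z combines 667 nm emission intensity with signal-to-noise across three replicate slides.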 As to conditions: ConA-A647 binding fluorescence, higher = more signal.

Each structure is given as a SMILES string. Calls of active or inactive are those of the source.

Chain of Concanavalin-A (Canavalia ensiformis) (P02866 whole entry, looked up): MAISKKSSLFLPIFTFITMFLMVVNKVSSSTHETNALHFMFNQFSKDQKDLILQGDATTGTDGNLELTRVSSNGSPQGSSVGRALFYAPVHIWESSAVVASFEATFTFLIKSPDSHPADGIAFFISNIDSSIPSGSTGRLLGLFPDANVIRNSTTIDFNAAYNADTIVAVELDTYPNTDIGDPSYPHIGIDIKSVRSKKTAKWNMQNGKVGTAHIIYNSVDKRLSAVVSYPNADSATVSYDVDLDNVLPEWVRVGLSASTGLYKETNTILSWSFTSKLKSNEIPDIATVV
Chain of Alpha-bungarotoxin (Bungarus multicinctus) (P60615 whole entry, looked up): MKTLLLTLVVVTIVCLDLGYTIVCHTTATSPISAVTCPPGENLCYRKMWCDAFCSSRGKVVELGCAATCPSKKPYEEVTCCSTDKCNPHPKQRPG
Chain of Albumin (Bos taurus) (P02769 whole entry, looked up): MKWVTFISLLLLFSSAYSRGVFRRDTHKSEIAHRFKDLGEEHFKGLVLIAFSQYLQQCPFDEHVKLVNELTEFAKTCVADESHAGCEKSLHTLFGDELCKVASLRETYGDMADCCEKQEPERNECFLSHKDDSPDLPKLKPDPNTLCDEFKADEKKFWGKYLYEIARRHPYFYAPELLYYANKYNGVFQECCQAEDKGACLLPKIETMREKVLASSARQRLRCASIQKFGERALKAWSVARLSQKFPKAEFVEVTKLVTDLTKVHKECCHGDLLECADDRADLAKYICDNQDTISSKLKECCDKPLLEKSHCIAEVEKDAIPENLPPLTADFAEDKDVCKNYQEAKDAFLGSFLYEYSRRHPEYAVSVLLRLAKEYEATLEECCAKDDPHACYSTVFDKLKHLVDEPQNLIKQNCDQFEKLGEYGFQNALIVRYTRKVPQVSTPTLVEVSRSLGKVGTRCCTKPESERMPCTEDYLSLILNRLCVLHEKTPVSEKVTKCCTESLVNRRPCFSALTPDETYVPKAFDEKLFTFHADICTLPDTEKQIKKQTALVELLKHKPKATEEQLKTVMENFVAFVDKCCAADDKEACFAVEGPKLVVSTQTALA
Chain of Torsin-1A-interacting protein 1 (Homo sapiens) (Q5JTV8 whole entry, looked up): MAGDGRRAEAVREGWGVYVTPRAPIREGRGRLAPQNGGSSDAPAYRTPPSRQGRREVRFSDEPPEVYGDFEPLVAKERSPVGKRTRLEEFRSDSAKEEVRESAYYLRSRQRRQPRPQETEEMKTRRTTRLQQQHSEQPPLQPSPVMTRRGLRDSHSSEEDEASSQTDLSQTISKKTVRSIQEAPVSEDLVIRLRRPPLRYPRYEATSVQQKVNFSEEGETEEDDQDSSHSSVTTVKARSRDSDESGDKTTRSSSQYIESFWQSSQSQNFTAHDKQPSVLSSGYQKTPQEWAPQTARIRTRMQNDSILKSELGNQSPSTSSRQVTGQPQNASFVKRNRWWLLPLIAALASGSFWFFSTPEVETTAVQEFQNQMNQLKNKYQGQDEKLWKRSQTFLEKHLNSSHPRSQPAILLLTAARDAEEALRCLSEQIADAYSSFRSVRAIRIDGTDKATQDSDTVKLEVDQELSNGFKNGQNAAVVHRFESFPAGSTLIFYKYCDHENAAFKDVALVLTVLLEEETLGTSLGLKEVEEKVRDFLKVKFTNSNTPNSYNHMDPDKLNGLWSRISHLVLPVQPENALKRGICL
Chain of Left-right determination factor 2 (Homo sapiens) (O00292 whole entry, looked up): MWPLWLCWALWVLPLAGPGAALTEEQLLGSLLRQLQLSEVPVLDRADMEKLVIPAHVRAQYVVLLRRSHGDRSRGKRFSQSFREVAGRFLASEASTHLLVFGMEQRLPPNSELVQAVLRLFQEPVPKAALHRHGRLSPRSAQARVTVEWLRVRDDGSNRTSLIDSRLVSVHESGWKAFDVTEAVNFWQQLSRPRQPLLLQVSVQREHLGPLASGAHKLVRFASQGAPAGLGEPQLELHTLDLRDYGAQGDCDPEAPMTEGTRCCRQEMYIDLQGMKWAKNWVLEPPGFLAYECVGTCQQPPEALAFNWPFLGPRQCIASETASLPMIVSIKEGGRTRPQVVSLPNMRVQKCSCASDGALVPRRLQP

With `COc1ccc([Si](C)(C)[C@H]2[C@H](CCO)O[C@@]3(C(=O)N(Cc4cccc(N5CCOC5=O)c4)c4ccccc43)[C@@H]2C)cc1`, the composite z-score in assay [1] was 1.1; in assay [3] it was 0.118; in assay [4], 1.4; in assay [5], -0.207; in [6], -0.101; in assay [7] it was 0.0668. In addition, the composite z-score in assay [8] is -0.118; in assay [9], -0.18; in [10], 0.355; with Albumin (Bos taurus) it was 0.688; in assay [12], 0.0203; in [13], -0.0942. Besides, the composite z-score was 0.281 in [14]; 1.04 in [15]; -0.15 in [16]; 0.996 in the assay on Sam68 (KHDRBS1); -0.0894 in [17]; 1.1 in [18]. In [2], this compound had a z-score of -4.39. Moreover, the composite Z-score in assay [11] is 0.207 (inactive).
With `COCC(=C=CC[C@@H](O)c1ccccc1OCCO)C[C@@H](O)COCc1ccccc1`, the composite z-score in [1] was -0.0562; in [3], -0.522; in assay [4] it was 1.16; in [5] it was 0.0936; in assay [6], 0.0158; in assay [7], 0.536. Also, the composite z-score was 0.998 in [8]; 2.56 in assay [9]; -0.18 in [10]; 0.521 in the assay with Albumin (Bos taurus); 0.779 in [12]; 0.365 in assay [13]. Also, the composite z-score in assay [14] was 0.73; in assay [15], 2.22; in [16], 1.04; with Sam68 (KHDRBS1) it was 1.04; in assay [17], -0.463; in assay [18] it was 0.244. Also, the z-score in assay [2] was -0.868. In addition, the composite Z-score in assay [11] was 0.418 (inactive).
`CC(C)=CCCC(C)=CC(O)C1C=CC2C(=O)N(c3ccccc3)C(=O)C2N1Nc1ccc([N+](=O)[O-])cc1` (stereo not given): the composite z-score in [1] is 1.42; in assay [3] it was -0.183; in assay [4], 1.78; in [5], 0.512; in assay [6] it was -0.0194; in [7], 0.0952. For the same compound, the composite z-score in assay [8] is 1.71; in assay [9], 1.08; in assay [10], 0.972; in the assay with Albumin (Bos taurus) it was 1.01; in [12] it was 0.155; in [13] it was -0.0697. For the same compound, the composite z-score in assay [14] was 0.856; in [15] it was 2.77; in [16] it was 0.167; in the assay on Sam68 (KHDRBS1), 1.35; in assay [17] it was -1; in assay [18], 1.14. Further, in assay [2], the z-score is -0.135. The composite Z-score in [11] was 0.649 (inactive).
For `C=CC[C@@]1(C(=O)NCC(O)CO)N=C(c2ccc(OCCCO)cc2)O[C@@H]1c1ccccc1` (stereo not given in full), the composite z-score was 1.21 in assay [1]; -0.834 in [3]; 2.22 in assay [4]; 0.971 in assay [5]; 0.512 in [6]; 0.786 in [7]. The composite z-score in assay [8] was -0.419; in assay [9] it was 3.73; in [10], 2.59; in the assay with Albumin (Bos taurus), 0.814; in assay [12], 0.13; in [13] it was -0.0028. Further, the composite z-score is 0.797 in [14]; 3.84 in assay [15]; 0.595 in assay [16]; 1.22 in the assay with Sam68 (KHDRBS1); -0.381 in assay [17]; -0.237 in [18]. Also, the z-score in [2] turned out to be 0.235. Moreover, the composite Z-score in [11] was 1.81 (inactive).
As for `COCCCNC(=O)[C@]1(CCS(=O)(=O)c2ccccc2)N=C(c2ccc(OCCCO)cc2)O[C@@H]1c1ccccc1`, the composite z-score in [1] was 1.11; in assay [3], 0.494; in assay [4], 1.62; in [5], 0.214; in [6], 0.0179; in assay [7], -0.161. The composite z-score in assay [8] is -0.315; in assay [9] it was 1.8; in assay [10], 1.5; with Albumin (Bos taurus), 0.88; in [12], 0.558; in assay [13], 0.284. The composite z-score in assay [14] is 0.751; in assay [15], 2.99; in assay [16], 1.75; with Sam68 (KHDRBS1) it was 1.3; in assay [17], 0.0923; in [18] it was 1.1. Also, in [2], the z-score was -0.995. Moreover, in assay [11], the composite Z-score was -0.263 (inactive).

For the origin of these results see PubChem BioAssay.
